Source: PubChem BioAssay (NCATS)
Inconclusive results are not listed. Unmarked numbers belong to inactive results. Calls of active or inactive are those of the source. The call rests on the fitted dose curve; in most records, active means well fitted cell-killing curve with a large enough effect; inconclusive means small, poorly fitted or top-dose-only effect; inactive means no such curve, though single readings can be large or run the other way.
On the % scale 0 is the no-effect control and ±100 the full control effect; potency means the concentration at half of the fitted maximal effect.

Assay: qHTS of pediatric cancer cell lines to identify multiple opportunities for drug repurposing: Primary screen for SK-N-SH cells (AID 1347098); further: nearly all actives have a fitted effect of over 65% in size
Conditions: SK-N-SH viability, CellTiter-Glo luminescence, 48 h; series mostly up to 57 µM; activity change, negative = cytotoxic: at the top concentration
Description: Drug repurposing or repositioning has been offered as a strategy for drug development in oncology programs. This approach has special potential for childhood cancers and other rare or orphan diseases, where the expected return on new drug development has been a disincentive to pharmaceuticals.
In this project we exploit the poly-pharmacology of drugs to discover new indications via phenotypic screening of a panel of 19 well-characterized cell lines derived from solid tumors seen in children and adolescents. The goal is to identify approved drugs with previously unrecognized anticancer properties that has the potential to reveal new mechanisms and biological processes involved in carcinogenesis or drug resistance. We employed a titration-based paradigm (quantitative high-throughput screening or qHTS), where all compounds were tested at multiple concentrations for their effect on cell viability. Concentration-response curves (CRCs) were derived directly from the primary screen, and both potency and efficacy values were used to identify compounds with robust bioactivity profiles. We screened the NIH Chemical Genomics Center (NCGC) Pharmaceutical Collection (NPC) and Mechanism Interrogation Plate (MIPE) small molecule collections of approved and investigational compounds against these cell lines; and measured metabolically active cells after 48 hours of compound treatment as a proxy for cell viability.
Assay Submitter: Nathalia J. Martinez, National Center for Advancing Translational Sciences, National Institutes of Health, Rockville, MD, USA; email: natalia.martinez@nih.gov
[1] Shen, M et al. Quantitative high-throughput phenotypic screening of pediatric cancer cell lines identifies multiple opportunities for drug repurposing. Oncotarget 2017 Dec 19;9(4):4758-4772. PMID 29435139.
The cells were obtained from University of North Carolina (UNC), Pediatric Preclinical Testing Program (PPT), and Coriell Institute (CI).
qHTS cell viability assay:
Cells were assayed in growth media at a density of 500-1,000 cells/well. Five microliters of cells were dispensed into 1,536-well, white, solid-bottom, TC-treated plates (Greiner Bio One) using a multidrop dispenser and incubated at 37 degrees C, 5% CO2, under a humidified atmosphere for 5 hours. Twenty-three nanoliters of compounds and controls (neutral control DMSO or positive control bortezomib at final concentration of 2.3 µM) were subsequently transferred by Kalypsys pintool. For primary screens, the MIPE collection was tested at 11-point dilutions (final concentrations range from 0.78 nM to 46 µM) and the NPC collection at 8-point dilutions (final concentrations range from 0.59 nM to 46 µM). Compounds tested in follow-up screens were assayed at 11-point dilutions. Cells were incubated for 48 hours, followed by addition of 3 µL of CellTiter-Glo (Promega). After a 15 min incubation at room temperature, samples were analyzed for luminescence intensity using a ViewLux High-throughput CCD imager equipped with clear filters.
In the case of O=C(NC[C@H](O)CO)c1ccncc1Nc1ccc(I)cc1F, the Potency is reported as 21.5 µM (active). With CC1(COc2ccc3c(c2)ncn3-c2ccc3cccc(N4CCC(N)CC4)c3n2)COC1 the “activity change, negative = cytotoxic” value was -99.7%. For CN1CCC[C@H]1CCO[C@](C)(c1ccccc1)c1ccc(Cl)cc1, the Potency was 30.4 µM (active). In the case of CCn1c(-c2nonc2N)nc2cncc(CNC3CCNCC3)c21, the Potency is reported as 24.1 µM (active). For COc1cc2c(cc1Cc1cccc(Cl)c1F)c(=O)c(C(=O)O)cn2[C@H](CO)C(C)C, the “activity change, negative = cytotoxic” value was 5.42%. With CN(C)CCOc1ccc(-c2nc(-c3ccc4c(c3)CCC4=NO)c(-c3ccncc3)[nH]2)cc1 the Potency was 24.1 µM (active). For CC(=O)NCCC(=O)N[C@@H](CCC(N)=O)C(=O)N[C@@H](CO)C(=O)N[C@@H](CCC(N)=O)C(=O)N[C@@H](CCC(N)=O)C(=O)N[C@H](C(=O)N[C@@H](Cc1ccccc1)C(=O)N[C@]1(C)CCCCCCC=CCCC[C@@](C)(C(=O)N[C@@H](CCC(N)=O)C(=O)N[C@@H](CC(N)=O)C(N)=O)NC(=O)[C@H](CC(C)C)NC(=O)[C@H](CC(C)C)NC(=O)[C@@H](CCCNC(=N)N)NC(=O)[C@H](Cc2c[nH]c3ccccc23)NC(=O)[C@H](CC(C)C)NC(=O)[C@H](CC(N)=O)NC1=O)[C@H](C)O, the “activity change, negative = cytotoxic” value was -19%. With CN(C)CCOc1cc(-c2cn[nH]c2)ccc1NC(=O)C1COc2ccccc2O1 (stereo not given) the Potency was 10.8 µM (active). In the case of CCCCC(F)(F)[C@@]1(O)CC[C@H]2[C@H](CC(=O)[C@@H]2CCCCCCC(=O)O)O1, the “activity change, negative = cytotoxic” value is reported as 20.5%. With COc1nccc(-c2c(-c3ccc(F)cc3)ncn2C2CCC(O)CC2)n1 (stereo not given) the “activity change, negative = cytotoxic” value was 15.7%. With CN(C)CCOc1ccc(C(=C(CCCl)c2ccccc2)c2ccccc2)cc1 the “activity change, negative = cytotoxic” value was -2.09%. For Cc1nn(Cc2ccccc2Cl)c(C)c1CN(C)CC(O)COc1ccc(Cl)cc1 (stereo not given), the Potency was 24.1 µM (active). In the case of N=C1SC(=Cc2ccc(-c3ccc4c(c3)C(=O)NC4=O)o2)C(=O)N1c1ccc(Br)cc1, the “activity change, negative = cytotoxic” value is reported as -7.31%. For O=C(Nc1ccc(OC(F)(F)F)cc1)c1sccc1NCc1ccnc2ccccc12, the “activity change, negative = cytotoxic” value was 4.79%. In the case of OCCn1cc(-c2ccc3c(c2)CCC3=NO)c(-c2ccncc2)n1, the Potency is reported as 19.2 µM (active). For O=c1[nH]c(=O)n([C@H]2C[C@@H](O)[C@@H](CO)O2)cc1C(F)(F)F, the “activity change, negative = cytotoxic” value was -16.4%. For CN(C)S(=O)(=O)c1ccc2c(c1)C(=Cc1cc3c([nH]1)CCCC3)C(=O)N2, the Potency was 3.83 µM (active). With CNC(=O)c1c(-c2ccc(F)cc2)oc2cc(N(CCO)S(C)(=O)=O)c(C3CC3)cc12 the Potency was 30.4 µM (active). With COc1ccc(-c2nc3ccc(C4=NNC(=O)CC4C)cc3[nH]2)cc1 (stereo not given) the Potency was 15.4 µM (active). With CC(NCCc1ccc(O)cc1)C(O)c1ccc(O)cc1 (stereo not given) the “activity change, negative = cytotoxic” value was 7.02%. For O=C(C=Cc1ccc(O)cc1)c1ccc(O)cc1O, the Potency was 6.07 µM (active). In the case of COc1ccc2c(c1)c(C1=C(c3c[nH]c4ccccc34)C(=O)NC1=O)cn2CCCN(C)C, the Potency is reported as 21.5 µM (active). With CO[C@H]1O[C@@H]2O[C@@]3(C)CC[C@@H]4[C@@H](C)CC[C@@H]([C@H]1C)[C@@]24OO3 the “activity change, negative = cytotoxic” value was -8.04%. With CC1CNc2c(cccc2S(=O)(=O)N[C@@H](CCCN=C(N)N)C(=O)N2CC[C@@H](C)C[C@@H]2C(=O)O)C1 (stereo not given in full) the Potency was 8.57 µM (active). With COc1ccc2ccc(=O)oc2c1CC=C(C)C the “activity change, negative = cytotoxic” value was 2.71%. With Cc1[nH]c(C=C2C(=O)Nc3ccc(S(=O)(=O)N(C)c4cccc(Cl)c4)cc32)c(C)c1C(=O)N1CCN(C)CC1 the Potency was 30.4 µM (active). With CC1CCN(c2cc(N3CCN(C)CC3)ccc2NC(=O)c2cc(C#N)c[nH]2)CC1 the Potency was 21.5 µM (active). With C[C@@]1(C(=O)Nc2ccc(F)nc2)CCCN1c1nc(Nc2cc(C3CC3)[nH]n2)c2cccn2n1 the Potency was 1.92 µM (active). For COc1cc(C=CC(=O)O)ccc1O, the “activity change, negative = cytotoxic” value was -8.65%. In the case of Cc1cccc2c1CC[C@H](CN1CCC(c3c(Cl)cccc3Cl)CC1)C[C@@H]2O, the “activity change, negative = cytotoxic” value is reported as -1%. For O=C(c1ccc(F)c(F)c1Nc1ccc(I)cc1F)N1CC(O)([C@H]2CCCCN2)C1, the Potency was 6.07 µM (active). With Cc1cc2c(cc1C1(c3ccc(C(=O)O)cn3)CC1)C(C)(C)CCC2(C)C the “activity change, negative = cytotoxic” value was 8.15%. For Cc1cc(NC(=O)Nc2ccc(N(C)C)cc2)c2cc(F)cc(F)c2n1, the “activity change, negative = cytotoxic” value was -9.8%. For C[C@H]1COC2=C1C(=O)C(=O)c1c2ccc2c1CCCC2(C)C, the “activity change, negative = cytotoxic” value was -6.56%. With Cc1nc2c([nH]1)CCN(C(=O)c1ccc(NC(=O)c3ccccc3-c3ccccc3)cc1)c1ccccc1-2 the “activity change, negative = cytotoxic” value was 10.7%. For CCOC(=O)N1CCN([N+]([O-])=NOc2cc(ON=[N+]([O-])N3CCN(C(=O)OCC)CC3)c([N+](=O)[O-])cc2[N+](=O)[O-])CC1, the “activity change, negative = cytotoxic” value was 19%. For CNC(=O)c1cc(COc2nnc(Nc3ccc(Cl)cc3)c3ccoc23)ccn1, the “activity change, negative = cytotoxic” value was 2.32%. In the case of CCOC(=O)[C@H]1O[C@H]1C(=O)N[C@@H](CC(C)C)C(=O)NCCC(C)C, the “activity change, negative = cytotoxic” value is reported as 14.5%. For CC[C@H](C)n1cc(C)c2c(C(=O)NCc3c(C)cc(C)[nH]c3=O)cc(-c3ccc(N4CCNCC4)nc3)cc21, the Potency was 6.07 µM (active). With Fc1ccc(C(c2ccc(F)cc2)N2CCN(CC=Cc3ccccc3)CC2)cc1 the “activity change, negative = cytotoxic” value was 23.6%.
